# According to PubChem BioAssay (NCATS):
# Results filed as inconclusive are left out. A number with no mark means an inactive call. The source made the active and inactive calls. The call rests on the fitted dose curve; in most records, active means well fitted inhibition curve with a large enough effect; inconclusive means small, poorly fitted or top-dose-only effect; inactive means flat fitted curve, though single readings scatter.
# Assay: P-glycoprotein substrates identified in KB-8-5-11 adenocarcinoma cell line, qHTS therapeutic library screen (AID 1346987); further: nearly all actives have a fitted effect of over 65% in size
# Conditions: KB-8-5-11 (P-gp overexpressing) viability, CellTiter-Glo, 72 h; series mostly up to 44.5 µM; activity change, negative = cytotoxicity: at the top concentration
# In short: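 Compounds are pinned in dose-response onto KB-8-5-11 cells (500 cells/well, colchicine-free medium) and left 72 h at 37 degree C. CellTiter-Glo luminescence then yields AC50 values.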
# On the % scale 0 is the no-effect control and ±100 the full control effect; potency means the concentration at half of the fitted maximal effect.
SMILES,"activity change, negative = cytotoxicity",outcome,Potency
CC(O)/C=C/C1(O)C2(C)COC1(C)CC(O)C2 (centres undefined),-12.4%,–,–
CC1(C)CCCC2(C)C(C(=O)O)=CCC12 (centres undefined),-2.8%,–,–
OC/C=C/C=C/[C@H]1Cc2cc(O)cc(O)c2O1,–,inactive,–
OC[C@H]1O[C@@H](O[C@H]2[C@H](OCc3ccccc3)O[C@H](CO[C@@H]3OC[C@@H](O)[C@H](O)[C@H]3O)[C@@H](O)[C@@H]2O)[C@H](O)[C@@H](O)[C@@H]1O,1.87% [at 17.3 µM],–,–
COC(=O)C1=CO[C@@H](O[C@@H]2O[C@H](CO)[C@@H](O)[C@H](O)[C@H]2O)[C@@H]2C(CO)=CC[C@]12O,1.51% [at 17.3 µM],–,–
O=S(=O)(NCC1CC1)c1ccc(Nc2nccc(N3CCCc4cc(O)ccc43)n2)cc1,–,–,9.2 µM (active)
COc1ccc(/C=C/C(=O)O[C@@H]2[C@@H](O)[C@@H](O)[C@H](O[C@@H]3C=C(CO)[C@H]4[C@H](O[C@@H]5O[C@H](CO)[C@@H](O)[C@H](O)[C@H]5O)OC=C[C@H]43)O[C@H]2C)cc1O,–,inactive [at 17.3 µM],–
O=C1CCC=CC1(O)C(=O)OCc1ccccc1O[C@@H]1O[C@H](CO)[C@@H](O)[C@H](O)[C@H]1O (some centres undefined),-6.72% [at 17.3 µM],–,–
CN1C2CCC1CC(OC(=O)[C@H](CO)c1ccccc1)C2 (some centres undefined),1.52%,–,–
COc1cc2nc(N3CCCC3)nc(NCCCCCN3CCCC3)c2cc1OC,-14.8%,–,–
COC1CC(OC2CCC3(C)C(=CCC4C3C(OC(C)=O)C(OC(=O)/C=C/c3ccccc3)C3(C)C(C(C)O)CCC43O)C2)OC(C)C1OC1CC(OC)C(OC2OC(C)C(OC3OC(CO)C(O)C(O)C3O)C(OC)C2O)C(C)O1 (centres undefined),–,inactive [at 9.29 µM],–
CCC(CC)C(=O)Nc1sc2c(c1C#N)CCC(C(C)(C)CC)C2 (centres undefined),-13.3%,–,–
NC(=O)Nc1cc(-c2cccc(F)c2)sc1C(=O)NC1CCCNC1 (centres undefined),–,–,8.2 µM (active)
COc1ccc(-c2c(-c3cc(C(=O)O)ccn3)ncn2C)cc1,–,inactive,–
CCN1CCN(Cc2ccc(NC(=O)c3ccc(C)c(/C=C/c4cnc5[nH]ccc5c4OC)c3)cc2C(F)(F)F)CC1,–,–,23.1 µM (active)
CNS(=O)(=O)CC1CCC(N(C)c2ncnc3[nH]ccc23)CC1 (centres undefined),-12.4%,–,–
CC(=O)O[C@H]1C[C@@](O)(C(C)C)C2[C@@H](OC(=O)c3ccc(O)cc3)C[C@@]3(C)O[C@H]3C[C@]21C (some centres undefined),-6.91% [at 17.3 µM],–,–
Cc1cn(C2C=CC(CO)O2)c(=O)[nH]c1=O (centres undefined),-1.88%,–,–
CC1(C(=O)O)CCCC2(C)C3CCC4CC3(CCC12)CC4=O (centres undefined),8.09%,–,–
C=CC(C)(C)c1[nH]c2ccccc2c1C[C@@H]1NC(=O)[C@H](Cc2c[nH]c3ccccc23)NC1=O,0.653% [at 17.3 µM],–,–
CC(=O)OC1CC2(C)C3=CCC4(C)C5C(O)C(O)C(C(C)C)C5(C)CCC4(C)C3CCC2C(C)(C)C1OC1OC(CO)C(O)C(O)C1O (centres undefined),–,inactive [at 17.3 µM],–
CC1=C(C)C(=O)OC(C(C)C2CCC3C4CC=C5CC(OC6OC(COC7OC(CO)C(O)C(O)C7O)C(O)C(O)C6O)CC(O)C5(C)C4CCC23C)C1 (centres undefined),–,inactive [at 17.3 µM],–
c1ccc(N2CCN(CCc3nn[nH]n3)CC2)cc1,-6.1%,–,–
Cn1nnc(-c2ccc(-c3ccc(N4C[C@H](CO)OC4=O)cc3F)cn2)n1,-10.6%,–,–
O=C(O)Cc1ccc2oc(-c3ccc(NC(=O)/C=C/c4ccc(Br)cc4)c(F)c3)nc2c1,-7.12%,–,–
CN(C)c1nc(NC2CCC(NCCc3ccc(Br)cc3OC(F)(F)F)CC2)nc2ccccc12 (centres undefined),–,–,4.61 µM (active)
CC1(C)CC[C@]2(C(=O)O)[C@H](O)C[C@]3(C)C(=CCC4[C@@]5(C)CC[C@H](O[C@@H]6O[C@H](CO[C@@H]7OC[C@H](O)[C@H](O)[C@H]7O[C@@H]7OC[C@@H](O)[C@H](O)[C@H]7O)[C@@H](O)[C@H](O)[C@H]6O[C@@H]6O[C@H](CO)[C@@H](O)[C@H](O)[C@H]6O)C(C)(C)C5CC[C@]43C)[C@@H]2C1 (some centres undefined),6.47% [at 9.29 µM],–,–
CC1CCCCN1S(=O)(=O)c1ccc(N2CCCC2=O)cc1 (centres undefined),-10.6%,–,–
C=CC(=O)Nc1cc(Nc2nccc(-c3c[nH]c4ccccc34)n2)c(OC)cc1N(C)CCN(C)C,–,–,6.51 µM (active)
